# Source: PubChem BioAssay
# HCMV inh – qHTS Assay for inhibitors of the human cytomegalovirus (HCMV) | 4.5% of 410,000 active | HFF cells, HCMV-luciferase reporter, 72 h; stronger effect = lower value | AID 1259415, 2018 | activity change, negative = inhibition, % at 57.5 µM; in the data active = activity change below about -60%; inconclusive = no clear call, values can overlap the other calls; inactive = above about -39%; note: % is set by controls: 0 for no effect and ±100 for the full control effect
#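 Human foreskin fibroblasts infected with luciferase-reporter HCMV at MOI 1 PFU/cell, compounds at two doses. Luciferase measured 72 h post infection; normalized to buffer-only basal and Salinomycin (10uM) controls.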
# Pf growth 96h – Primary qHTS for delayed death inhibitors of the malarial parasite plastid, 96 hour incubation; AID 504834, 2011; Potency, µM (top dose mostly 28.7 µM), inactives show at the top dose activity change, negative = inhibition, usual class: inhibitors; 6.9% of 320,000 active; P. falciparum luciferase reporter growth, 96 h; note: potency is the fitted concentration of half-maximal effect; % is set by controls: 0 for no effect and ±100 for the full control effect
#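 P. falciparum expressing integrated firefly luciferase grown in erythrocytes (2% hematocrit, 0.05% parasitemia final) with compounds for 96 hours at 37 C, 5% CO2. Growth inhibition read as loss of luminescence after adding luciferase detection reagent.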
# Shiga toxin inh – A qHTS for Small Molecule Inhibitors of Shiga Toxin | Vero cells, Shiga toxin protein synthesis inhibition reporter | AID 2315, 2010 | 9.2% of 290,000 active | inhibition, % at 38.7 µM; in the data active = inhibition mostly above about 28%, no sharp cut-off; inactive = mostly below about 43%; note: 0% is about no effect
# Pf growth 48h – Primary qHTS for delayed death inhibitors of the malarial parasite plastid, 48 hour incubation; 5.9% of 310,000 active; P. falciparum luciferase growth in erythrocytes, 48 h; Potency, µM (titrated, usually from 28.7 µM), inactives show top-dose activity change, negative = inhibition, usual class: inhibitors; note: potency is the fitted concentration of half-maximal effect; % is set by controls: 0 for no effect and ±100 for the full control effect
#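 Firefly luciferase activity from engineered P. falciparum reports growth; inhibitors lower the luminescent signal. Cultures contained 2% hematocrit erythrocytes at 0.1% final parasitemia.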
# Cycloheximide cs – Cycloheximide Counterscreen for Small Molecule Inhibitors of Shiga Toxin. max response, %. cell reporter, cycloheximide protein synthesis inhibition counterscreen. 12% of 300,000 active. AID 2314, 2010; in the data active = max response mostly above about 13%, no sharp cut-off; inactive = mostly below about 14%; note: read at 38.3 µM for the half of the compounds with a filed dose; 0% is about no effect
# An asterisk follows results filed as active; u = inconclusive; x = no result given; + = active, no number; [ ] = another dose, or the depositor's remark. Shown are actives, neighbours in structure and some others; about 20% of the full set was active somewhere. Unless noted, calls come from the whole dose curve; as a rule, active = well fitted inhibition curve with a large enough effect; inconclusive = small, poorly fitted or top-dose-only effect, or another doubt; inactive = no such curve, though single readings can be large or run the other way.
SMILES,HCMV inh,Pf growth 96h,Shiga toxin inh,Pf growth 48h,Cycloheximide cs
O=C1C(=Cc2ccc(F)cc2)Cc2ccccc21,-24,x,x,x,x
CCC1CCc2c(sc3nc(SCC(=O)NCc4ccco4)n(-c4ccccc4)c(=O)c23)C1 (centres undefined),-75*,-28%,-5,12µM*,1
O=C(Nc1ccccc1-c1ccccc1)c1ccco1,-11,1.3µM*,31,32%,-3
COc1ccc(C2CC(=O)c3cnc(N4CCc5ccccc54)nc3C2)cc1OC (centres undefined),x,u,2,u,-3
COc1cc(OC)c(NS(=O)(=O)c2ccc(Cl)c(C(=O)OC(C)C(=O)N3CCCC3)c2)cc1Cl (centres undefined),-64*,-29%,-16,-11%,2
CCCCCCCCCCCCCC[N+](C)(C)C,x,0.95µM*,x,0.95µM*,x
O=C(Cc1cccs1)N/N=C/C(Br)=C/c1ccccc1,38,15%,77*,126%,51*
CC(O)CNCc1ccc(-c2ccccc2)cc1 (centres undefined),-31,-11%,-12,-5%,-1
C[C@@H](NC(=O)[C@@H]1Cc2ccccc2CN1)C(=O)NCc1ccco1,-23,-17%,-3,-19%,0
C/C(=N\NC(=O)C(=O)Nc1ccc(C)c(Cl)c1)c1ccncc1,-29,-16%,-2,17%,1
CCN(CC)c1ccc(-c2nc(-c3ccccn3)no2)cc1[N+](=O)[O-],-19,x,x,x,x
Cc1ccc(NC(=O)c2ccccc2Br)cc1S(=O)(=O)N(C)C,6,u,41,u,13
Cc1cccc(N2CCN(C(=O)CCC(=O)NNc3nc4ccccc4c4nc(C)nn34)CC2C)c1 (centres undefined),-2,x,x,x,x
O=C(COc1ccccc1)Nc1c2c(nn1-c1ccc(F)cc1)CS(=O)(=O)C2,2,53%,-14,19%,-3
O=S(=O)(c1ccccc1)n1ccc2cccnc21,12,-5%,-14,-8%,-1
Cc1ccc(NC(=S)c2nc3ccccc3[nH]2)c(C)c1,50,-9%,97*,17%,51*
CCc1c(C#N)c(SCCC(=O)Nc2cccc(OC)c2)nc2c1C(=O)CC(C)(C)C2,-21,x,-25,u,-4
COC(=O)CCC(=O)OC1(C)C(=O)C=C2C=C(C3CC3)N(CCN3CCOCC3)C=C2C1=O (centres undefined),15,54%,4,u,-5
COc1ccccc1NC(=O)c1cc(-c2ccc(C)o2)nc2ccccc12,-71*,-15%,30,0%,10
CC1(C)Oc2ccc3ccc(=O)oc3c2/C(=C/Nc2cccc(O)c2)C1=O,-35,81%,-17,13µM*,1
COc1ccc(N=C2SC(CC(=O)Nc3ccccc3)C(=O)N2CCc2ccccn2)cc1 (centres undefined),-29,15µM*,17,u,18
O=C(CN1C(=O)COc2ccc(S(=O)(=O)N3CCCCCC3)cc21)N1CCN(c2ccc(F)cc2)CC1,5,x,x,x,x
O=C(CSc1nc2ncccc2[nH]1)c1ccc2c(c1)OCO2,-14,99%,43*,28%,39*
Cn1nnnc1SCC(=O)Nc1cccc([N+](=O)[O-])c1,-68*,-3%,55,47%,-2
Nc1nnc(CC(=O)N/N=C/c2cccc(OCCOc3ccccc3)c2)s1,69,165%,69*,154%,41*
SMILES,HCMV inh,Pf growth 96h,Shiga toxin inh,Pf growth 48h,Cycloheximide cs
CC(C)OCCCNc1ncc2c(n1)CC(c1ccccc1)CC2=O (centres undefined),-17,54%,4,u,9
O=C(c1cc2c(s1)CCCC2)N1CCN(S(=O)(=O)c2ccccc2C(F)(F)F)CC1,-7,12µM*,-6,u,-2
O=C(Nc1ccc2c(c1)Cc1ccccc1-2)c1ccco1,40,x,142*,13%,45*
CC(=O)c1cc(F)ccc1OCC(=O)Nc1ccc2c(c1)OCO2,21,x,x,x,x
Cc1ccc2c(CN3CC=C(c4ccccc4)CC3)cc(=O)oc2c1C,49,3.3µM*,26,5.2µM*,8
Cc1cc(NC(=O)c2ccoc2C)no1,45,25%,25,50%,11*
CCCNS(=O)(=O)c1ccc(OCC(=O)N2CCN(Cc3ccccc3)CC2)cc1,-37,u,-12,-13%,1
Cc1ncccc1C(=O)N1CCCC(c2cc(C(=O)Nc3ccc(C(C)(C)C)cc3)no2)C1 (centres undefined),-18,x,x,x,x
C=CCOC(=O)C1=C[C@@H](c2csc3ccccc23)C[C@@H](OCc2ccc(CO)cc2)O1,-7,13µM*,-1,u,7
CC(NC(=O)Cc1cc(F)cc(F)c1)C(=O)NC(C(=O)OC(C)(C)C)c1ccccc1 (centres undefined),x,x,-8,x,1
CCCCn1c(O)c2n(c1=O)Cc1ccccc1N=C2c1ccccc1,2,x,x,x,x
COc1ccc(CCN2C(=O)c3cccc4c(C(=O)N5CCCCC5)ccc(c34)C2=O)cc1OC,-65*,8.3µM*,-9,u,-2
Cc1ccc([N+](=O)[O-])cc1NC(=O)CNC1CCCCC1,10,-12%,-1,12µM*,-2
O=C(c1cccnc1)c1ncc(C(F)(F)F)cc1Cl,28,16%,-7,7%,-2
Fc1ccc(-c2nc3c(Cl)cc(C(F)(F)F)cn3c2Cl)cc1,98,63%,+,73%,32*
CN(C)S(=O)(=O)c1ccc(C(=O)NCc2nnc(SCC(=O)N3CCCC3)o2)cc1,-23,-17%,-12,8%,10
Nc1cc(=O)n(Cc2ccccc2)c(N)c1C(=O)NCc1ccccc1,-9,x,x,x,x
Cc1cccc(C)c1OCC(O)CNS(=O)(=O)c1ccccc1C(=O)N1CCCCC1 (centres undefined),u,12µM*,-6,u,-1
